Measured values reported in the supplement of paper PMC10338343.
± gives the standard deviation.

system: MILI (PIWIL2) piRISC loaded with piRNA #1 (26 nt); assay: pre-steady-state target cleavage rate (min^-1); guide: piRNA #1 5'p-UGAGGUAGUAGGUUGUAUAGUAUCCA; higher = faster piRNA-guided slicing of the target; settings: auxiliary factor: 500 nM mouse GTSF1
How it was run: (§1)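 Cleave-'n-Seq used a transcribed, DNA-blocked target RNA library at 0.1 nM and active affinity-purified piRISC with one synthetic guide at 1 nM, with or without 500 nM GTSF1 partner protein, in HEPES–potassium acetate buffer at 33 °C for 0–8 or 0–960 min. Uncleaved targets were sequenced and normalised to depth and to weakly complementary targets, and three trials were pooled with k3 capped at 0.0001 min^-1. The pre-steady-state cleavage rate was estimated by a burst-and-steady-state fit.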

**Q.** Which “pre-steady-state target cleavage rate” value does the source give for GGAGACCAUACUAUACAACCUACUUCCUGA here?
**A.** 0.0889 ± 0.02

**Q.** With GGAGACGAUACAAUACAACCUACUACCACA as the sequence, how does the “pre-steady-state target cleavage rate” value read?
**A.** 0.204 ± 0.019

**Q.** How did the “pre-steady-state target cleavage rate” value turn out when GGAGACCAUACUAUACAACCUACACCUCA was run?
**A.** 0.00885 ± 0.0037

**Q.** Which “pre-steady-state target cleavage rate” value does the source give for GGAGUGGAUACUAAACAACCUACUACCUGA here?
**A.** 0.0827 ± 0.012

**Q.** With GGAGACCUAACUAUACCACCUACUACCUCA as the sequence, how does the “pre-steady-state target cleavage rate” value read?
**A.** 0.0944 ± 0.018

**Q.** Which “pre-steady-state target cleavage rate” value does the source give for GGAGACCUUACGAUACAACCUACUACCUCA here?
**A.** 0.152 ± 0.017

**Q.** With GGAGAGGAUACUAUACAACCUUCUACCUCA as the sequence, how does the “pre-steady-state target cleavage rate” value read?
**A.** 0.0114 ± 0.0024

**Q.** Which “pre-steady-state target cleavage rate” value does the source give for GGAGACGAACUAUACAACCUACUACCUCA here?
**A.** 0.138 ± 0.012

**Q.** How did the “pre-steady-state target cleavage rate” value turn out when GGAGUGCGAUACUAUACAACCUACUACCUCA was run?
**A.** 0.206 ± 0.013

**Q.** For GGAGACCUAACUAAUACAACCUACUACCUCA, which “pre-steady-state target cleavage rate” value is on record?
**A.** 0.103 ± 0.025

**Q.** Which “pre-steady-state target cleavage rate” value does the source give for GGAGAGGUUACAAUACAACCUACUACCUCA here?
**A.** 0.181 ± 0.014

**Q.** How did the “pre-steady-state target cleavage rate” value turn out when GGAGACGAUACAAUACAACCAACUACCUCA was run?
**A.** 0.0105 ± 0.0027

**Q.** For GGAGACCAUACUAUACAACCUACUGCCUCA, which “pre-steady-state target cleavage rate” value is on record?
**A.** 0.139 ± 0.015

**Q.** GGAGUGGAUAGUAUACAACCUACUACGUCA was tested. Which “pre-steady-state target cleavage rate” value did it give?
**A.** 0.0386 ± 0.0083

**Q.** For GGAGUGGAUACUAAUACAACCUACUACCUCA, which “pre-steady-state target cleavage rate” value is on record?
**A.** 0.135 ± 0.0082

system: EfPiwi piRISC loaded with piRNA #1 (26 nt); assay: pre-steady-state target cleavage rate (min^-1); auxiliary factor: 500 nM Ephydatia muelleri Gtsf1; guide: piRNA #1 5'p-UGAGGUAGUAGGUUGUAUAGUAUCCA; MIWI and MILI are mouse PIWI proteins and EfPiwi is from a freshwater sponge; tags in brackets are library labels; higher = faster piRNA-guided slicing of the target; settings: not given
How it was run: as §1

**Q.** GGAGUGGAUACUAUAGAACCUACUAGCUCA was tested. Which “pre-steady-state target cleavage rate” value did it give?
**A.** 0.00232 ± 0.0015

**Q.** Which “pre-steady-state target cleavage rate” value does the source give for GGAGACCAUACUAUACAACCUAGUUCCUCA here?
**A.** 0.00549 ± 0.0029

**Q.** For GGAGAAGAUACUAUACAACCUACUACCUCA, which “pre-steady-state target cleavage rate” value is on record?
**A.** 0.0965 ± 0.035

**Q.** How did the “pre-steady-state target cleavage rate” value turn out when GGAGACCAUACUAUACUACCUACUACCACA was run?
**A.** 0.0069 ± 0.0053

**Q.** GGAGACCAUACUUUACAACCUACUACCUGA was tested. Which “pre-steady-state target cleavage rate” value did it give?
**A.** 0.00591 ± 0.0031

**Q.** Which “pre-steady-state target cleavage rate” value does the source give for GGAGACCUAACUAUACAACCUGCUACCUCA here?
**A.** 0.0127 ± 0.005

**Q.** With “GGAGACCUUACUAUACAACCUACUACCUCU [g2:g22:cont:t1U]” as the sequence, how does the “pre-steady-state target cleavage rate” value read?
**A.** 1.04 ± 0.39

**Q.** For GGAGAGGAUACUAUACAUCCUUCUACCUCA, which “pre-steady-state target cleavage rate” value is on record?
**A.** 0.00362 ± 0.0026

**Q.** Which “pre-steady-state target cleavage rate” value does the source give for GGAGACGAUACUAUUCAACCUACUACCUCA here?
**A.** 0.00923 ± 0.0038

**Q.** For GGAGACCUUACUAUACAACCUACUACCUCCA, which “pre-steady-state target cleavage rate” value is on record?
**A.** 0.00652 ± 0.0028

**Q.** For GGAGUGGAUACUAUACAACCUACUACACUCA, which “pre-steady-state target cleavage rate” value is on record?
**A.** 0.00464 ± 0.0021

**Q.** With GGAGACCUUACUAUGACAACCUACUACCUCA as the sequence, how does the “pre-steady-state target cleavage rate” value read?
**A.** 0.00456 ± 0.0042

**Q.** How did the “pre-steady-state target cleavage rate” value turn out when GGAGACGAUACUAUACAACCUACUAACUCA was run?
**A.** 0.00467 ± 0.0021

**Q.** With GGAGACGAUUCUAUACAACCAACUACCUCA as the sequence, how does the “pre-steady-state target cleavage rate” value read?
**A.** 0.00258 ± 0.0018

**Q.** GGAGACCUAACAAUACAUCCUACUACCUCA was tested. Which “pre-steady-state target cleavage rate” value did it give?
**A.** 0.00431 ± 0.0035

**Q.** With GGAGACCAUAGUAUACAACCUACUACGUCA as the sequence, how does the “pre-steady-state target cleavage rate” value read?
**A.** 0.00463 ± 0.0028

**Q.** GGAGAGGAUACUAUACAAUCUACUACCUCA was tested. Which “pre-steady-state target cleavage rate” value did it give?
**A.** 0.0116 ± 0.0062

**Q.** For GGAGAGGAUACUAUACAACCUACUGCCUCA, which “pre-steady-state target cleavage rate” value is on record?
**A.** 0.00919 ± 0.0038

**Q.** For GGAGACCUUACUUUACAUCCUACUACCUCA, which “pre-steady-state target cleavage rate” value is on record?
**A.** 0.00417 ± 0.0035

**Q.** GGAGACGAUACUAUACAUCGUACUACCUCA was tested. Which “pre-steady-state target cleavage rate” value did it give?
**A.** 0.00254 ± 0.0012

**Q.** How did the “pre-steady-state target cleavage rate” value turn out when GGAGAGGAUACUAAACAAGCUACUACCUCA was run?
**A.** 0.00412 ± 0.0017

**Q.** Which “pre-steady-state target cleavage rate” value does the source give for GGAGUGGAAACUAUACAAGCUACUACCUCA here?
**A.** 0.00579 ± 0.0027

**Q.** With GGAGUGGAUACUAUACAACCUAGAACCUCA as the sequence, how does the “pre-steady-state target cleavage rate” value read?
**A.** 0.00464 ± 0.0024

**Q.** How did the “pre-steady-state target cleavage rate” value turn out when GGAGACCUAACUAUACAACCUACUGCCUCA was run?
**A.** 0.0364 ± 0.015

**Q.** For GGAGACCAUACUAUACAACCUACUUCCUGA, which “pre-steady-state target cleavage rate” value is on record?
**A.** 0.00388 ± 0.0027

**Q.** Which “pre-steady-state target cleavage rate” value does the source give for GGAGACGAUACAAUACAACCUACUACCACA here?
**A.** 0.00392 ± 0.0029

**Q.** How did the “pre-steady-state target cleavage rate” value turn out when GGAGACCAUACUAUACAACCUACACCUCA was run?
**A.** 0.00776 ± 0.0044

**Q.** For GGAGUGGAUACUAAACAACCUACUACCUGA, which “pre-steady-state target cleavage rate” value is on record?
**A.** 0.00228 ± 0.0017

**Q.** Which “pre-steady-state target cleavage rate” value does the source give for GGAGACCUAACUAUACCACCUACUACCUCA here?
**A.** 0.0066 ± 0.0031

**Q.** With GGAGACCUUACGAUACAACCUACUACCUCA as the sequence, how does the “pre-steady-state target cleavage rate” value read?
**A.** 0.0548 ± 0.021

**Q.** With GGAGAGGAUACUAUACAACCUUCUACCUCA as the sequence, how does the “pre-steady-state target cleavage rate” value read?
**A.** 0.00778 ± 0.0039

**Q.** GGAGACGAACUAUACAACCUACUACCUCA was tested. Which “pre-steady-state target cleavage rate” value did it give?
**A.** 0.0112 ± 0.0057

**Q.** How did the “pre-steady-state target cleavage rate” value turn out when GGAGUGCGAUACUAUACAACCUACUACCUCA was run?
**A.** 0.136 ± 0.044

**Q.** With GGAGACCUAACUAAUACAACCUACUACCUCA as the sequence, how does the “pre-steady-state target cleavage rate” value read?
**A.** 0.0103 ± 0.0044

**Q.** How did the “pre-steady-state target cleavage rate” value turn out when GGAGAGGUUACAAUACAACCUACUACCUCA was run?
**A.** 0.00504 ± 0.0035

**Q.** How did the “pre-steady-state target cleavage rate” value turn out when GGAGACGAUACAAUACAACCAACUACCUCA was run?
**A.** 0.0037 ± 0.0029

**Q.** How did the “pre-steady-state target cleavage rate” value turn out when GGAGACCAUACUAUACAACCUACUGCCUCA was run?
**A.** 0.00606 ± 0.0025

**Q.** For GGAGUGGAUAGUAUACAACCUACUACGUCA, which “pre-steady-state target cleavage rate” value is on record?
**A.** 0.00277 ± 0.0018

**Q.** Which “pre-steady-state target cleavage rate” value does the source give for GGAGUGGAUACUAAUACAACCUACUACCUCA here?
**A.** 0.08 ± 0.032
